# The sample as a whole holds a higher share of the strongest signals than the screen did.
# Key:
# Assay in all cases: glycan array binding signal (z-score within array); higher = stronger binding
# Details in all cases: glycan notation: IUPAC condensed, linker removed
# [1] = biological target: Fuc(a1-2)Gal(b1-3)GalNAc(b1-3)Gal
# Procedure, shortened: (§1)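 From the Consortium for Functional Glycomics database, 3228 arrays were curated, keeping only those whose protein sequence was available. Binding is given as a within-array Z-score averaged across arrays sharing a protein sequence and across linkers. Negative Z-scores can be read as non-binding.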
# [2] = biological target: Fuc(a1-2)Gal(b1-3)GlcNAc(b1-3)[Neu5Ac(a2-6)Gal(b1-4)GlcNAc(b1-6)]Gal(b1-4)Glc
# Procedure, shortened: as §1
# [3] = biological target: Fuc(a1-2)[GalNAc(a1-3)]Gal(b1-3)GlcNAc(b1-2)Man(a1-3)[Fuc(a1-2)[GalNAc(a1-3)]Gal(b1-3)GlcNAc(b1-2)Man(a1-6)]Man(b1-4)GlcNAc(b1-4)GlcNAc
# Procedure, shortened: as §1
# [4] = biological target: Fuc(a1-2)[GalNAc(a1-4)]Gal(b1-4)GlcNAc
# Procedure, shortened: as §1
# [5] = biological target: Fuc(a1-3)[Gal(b1-4)]GlcNAc(b1-2)Man(a1-3)[Fuc(a1-3)[Gal(b1-4)]GlcNAc(b1-2)Man(a1-6)]Man(b1-4)GlcNAc(b1-4)[Fuc(a1-6)]GlcNAc
# Procedure, shortened: as §1
# [6] = biological target: Fuc(a1-3)[Gal(b1-4)]GlcNAc(b1-3)GalNAc
# Procedure, shortened: as §1
# Gal(a1-2)Gal = biological target: Gal(a1-2)Gal
# Procedure, shortened: as §1
# Gal(a1-3)Gal(b1-3)GlcNAc = biological target: Gal(a1-3)Gal(b1-3)GlcNAc
# Procedure, shortened: as §1
# [7] = biological target: Gal(a1-3)Gal(b1-3)[Fuc(a1-4)]GlcNAc(b1-2)Man(a1-3)[Gal(a1-3)Gal(b1-3)[Fuc(a1-4)]GlcNAc(b1-2)Man(a1-6)]Man(b1-4)GlcNAc(b1-4)GlcNAc
# Procedure, shortened: as §1
# [8] = biological target: Gal(a1-3)Gal(b1-4)GlcNAc(b1-2)Man
# Procedure, shortened: as §1
# [9] = biological target: Gal(a1-3)[Gal(a1-4)]Gal(b1-4)GlcNAc
# Procedure, shortened: as §1
# Gal(b1-2)Gal = biological target: Gal(b1-2)Gal
# Procedure, shortened: as §1
# Gal(b1-3)Gal = biological target: Gal(b1-3)Gal
# Procedure, shortened: as §1
# [10] = biological target: Gal(b1-3)GlcNAc(b1-2)Man(a1-3)[GlcNAc(b1-4)][Gal(b1-3)GlcNAc(b1-2)Man(a1-6)]Man(b1-4)GlcNAc(b1-4)GlcNAc
# Procedure, shortened: as §1
# [11] = biological target: Gal(b1-3)GlcNAc(b1-3)Gal(b1-4)[Fuc(a1-3)]GlcNAc
# Procedure, shortened: as §1
# [12] = biological target: Gal(b1-3)[Fuc(a1-4)]GlcNAc(b1-2)Man
# Procedure, shortened: as §1
# [13] = biological target: Gal(b1-3)[Fuc(a1-4)]GlcNAc(b1-2)Man(a1-3)[Gal(b1-3)[Fuc(a1-4)]GlcNAc(b1-2)Man(a1-6)]Man(b1-4)GlcNAc(b1-4)[Fuc(a1-6)]GlcNAc
# Procedure, shortened: as §1
# Gal(b1-4)Gal = biological target: Gal(b1-4)Gal
# Procedure, shortened: as §1
# [14] = biological target: Gal(b1-4)GlcNAc(b1-3)Gal(b1-4)GlcNAc(b1-3)Gal(b1-4)GlcNAc
# Procedure, shortened: as §1
# [15] = biological target: Gal(b1-4)GlcNAc(b1-3)Gal(b1-4)GlcNAc(b1-3)Gal(b1-4)GlcNAc(b1-3)Gal(b1-4)GlcNAc(b1-2)Man(a1-3)[Gal(b1-4)GlcNAc(b1-3)Gal(b1-4)GlcNAc(b1-3)Gal(b1-4)GlcNAc(b1-3)Gal(b1-4)GlcNAc(b1-2)Man(a1-6)]Man(b1-4)GlcNAc(b1-4)[Fuc(a1-6)]GlcNAc
# Procedure, shortened: as §1
# [16] = biological target: Gal(b1-4)GlcNAc(b1-3)Gal(b1-4)GlcNAc(b1-3)[Gal(b1-4)GlcNAc(b1-3)Gal(b1-4)GlcNAc(b1-6)]GalNAc
# Procedure, shortened: as §1
# [17] = biological target: Gal(b1-4)GlcNAc(b1-3)Gal(b1-4)[Fuc(a1-3)]GlcNAc(b1-3)Gal(b1-4)[Fuc(a1-3)]GlcNAc
# Procedure, shortened: as §1
# Gal3S(b1-4)Glc = biological target: Gal3S(b1-4)Glc
# Procedure, shortened: as §1
# [18] = biological target: Gal3S(b1-4)[Fuc(a1-3)]GlcNAc6S
# Procedure, shortened: as §1
# Gal3S6S(b1-4)GlcNAc = biological target: Gal3S6S(b1-4)GlcNAc
# Procedure, shortened: as §1
# Gal4S6S(b1-4)GlcNAc = biological target: Gal4S6S(b1-4)GlcNAc
# Procedure, shortened: as §1
# Gal6S(b1-4)GlcNAc6S = biological target: Gal6S(b1-4)GlcNAc6S
# Procedure, shortened: as §1
# [19] = biological target: GalNAc(a1-3)GalNAc(b1-3)Gal(a1-4)Gal(b1-4)GlcNAc
# Procedure, shortened: as §1
# GalNAc(b1-4)GlcNAc6S = biological target: GalNAc(b1-4)GlcNAc6S
# Procedure, shortened: as §1
# GlcA(b1-6)Gal = biological target: GlcA(b1-6)Gal
# Procedure, shortened: as §1
binder,measurement,setting,value
Arath Fbox LD (Arabidopsis thaliana) (protein) EFSVWLEKASGKRCLMLSAMNLSIIWGDNPQYWQWIPIPESRFEKVAKLRDVCWFEIRGRTNTRVLSPRTRYSAYIVFKGVDKCYGFQNVAIEAAVGVVGQEPSRRLICFSEAIRRGRRNVVKPKQREDGWMEIELGEFFNDGGIMDNDEIEMSALETKQLNRKCGLIIQGIEIRPAKILAAASFLEQKLISEEDLNSAVDHHHHHH,glycan array binding signal (z-score),[1],-0.344
same,glycan array binding signal (z-score),[2],-0.52
same,glycan array binding signal (z-score),[3],-0.597
same,glycan array binding signal (z-score),[4],0.47
same,glycan array binding signal (z-score),[5],2.04
same,glycan array binding signal (z-score),[6],-0.455
same,glycan array binding signal (z-score),Gal(a1-2)Gal,-0.171
same,glycan array binding signal (z-score),Gal(a1-3)Gal(b1-3)GlcNAc,9.37
same,glycan array binding signal (z-score),[7],2.84
same,glycan array binding signal (z-score),[8],-0.233
same,glycan array binding signal (z-score),[9],1.55
same,glycan array binding signal (z-score),Gal(b1-2)Gal,2.67
same,glycan array binding signal (z-score),Gal(b1-3)Gal,-0.517
same,glycan array binding signal (z-score),[10],-0.473
same,glycan array binding signal (z-score),[11],-0.574
same,glycan array binding signal (z-score),[12],4.02
same,glycan array binding signal (z-score),[13],2.55
same,glycan array binding signal (z-score),Gal(b1-4)Gal,1.31
same,glycan array binding signal (z-score),[14],0.403
same,glycan array binding signal (z-score),[15],-0.558
same,glycan array binding signal (z-score),[16],-0.532
same,glycan array binding signal (z-score),[17],-0.413
same,glycan array binding signal (z-score),Gal3S(b1-4)Glc,4.4
same,glycan array binding signal (z-score),[18],3.79
same,glycan array binding signal (z-score),Gal3S6S(b1-4)GlcNAc,2.51
same,glycan array binding signal (z-score),Gal4S6S(b1-4)GlcNAc,-0.39
same,glycan array binding signal (z-score),Gal6S(b1-4)GlcNAc6S,0.739
same,glycan array binding signal (z-score),[19],-0.368
same,glycan array binding signal (z-score),GalNAc(b1-4)GlcNAc6S,-0.574
same,glycan array binding signal (z-score),GlcA(b1-6)Gal,1.15

# Source: the supplement of paper PMC8728848
